Dicer inh = inhibitors of Dicer pre-microRNA processing, primary screen, biochemical, cat-ELCCA, chemiluminescence. Endoribonuclease Dicer (Homo sapiens), Q9UPY3. cat-ELCCA pre-miR-21 Dicer processing; hits give high values. z-score at 25 µM. hit rate 6% among 47,000; in the data active = z-score above about 3, passing the limit was not always enough;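 note: plate controls were vehicle for no effect and no enzyme for full effect; higher signal means more uncleaved substrate so more Dicer inhibition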
An asterisk follows results filed as active. This is one part of a sample in which hits are shown more often than they occur.

SMILES | Dicer inh
N#CC(C(=O)c1ccccc1Cl)=C1SCCCS1 | -0.64
O=C(Nc1nc(-c2ccccc2)cs1)C1CC1 | 6.7
O=C(CC1Sc2ccccc2NC1=O)Nc1ccc2c(c1)OCO2 (stereo not drawn) | 3.9*
COc1ccc(C(C[N+](=O)[O-])Sc2cccc(N)c2)cc1 (stereo not drawn) | -4.6
Cc1sc2nc(SCC(=O)N3CCCCC3)[nH]c(=O)c2c1C | -0.76
Cc1ccc(OCCSc2n[nH]c3nc4ccccc4n23)cc1 | 6.2*
CC(C)(C)OC(=O)NC1CCN(C(=O)Nc2ccc(F)cc2F)CC1 | 0.45
COc1ccc(-c2c(C)nn3c(N)c(-c4ccc(Cl)cc4)cnc23)cc1OC | 5.5
CCCCC1(COC(=O)Nc2cccc(Cl)c2)C(=O)N(c2ccccc2)N(c2ccccc2)C1=O | 1.8
Brc1ccc(-c2noc(CSc3nc4ccccc4[nH]3)n2)cc1 | 0.45
Cn1c(Oc2ccc(F)cc2)nc2c1c(=O)n(Cc1ccccc1)c(=O)n2C | 0.4
O=C1CC(Nc2ccc(N3CCOCC3)cc2)C(=O)N1c1ccccc1F (stereo not drawn) | 2.8
Cc1ccc(S(=O)(=O)Nc2ccc3[nH]cc(Cl)c3c2)cc1 | 3.1*
COc1cc(C2Nc3ccccc3NC3=C2C(=O)CC(c2ccccc2)C3)cc(Cl)c1O (stereo not drawn) | 3.2*
CC(C)OC(=O)Cn1cnc([N+](=O)[O-])n1 | -0.76
CCc1sc(C(C)(C)C)cc1NC(=O)c1ccccc1 | -1.2
Cn1cnc2cc(NCc3ccco3)ccc21 | 4.9*
Cc1ccc(S(=O)(=O)Oc2c(Cl)cc(C(C)(C)C)cc2Br)cc1 | -1.1
Cc1ccc2nc(C3C(=O)c4ccc(O)cc4C3=O)cc(C)c2c1 (stereo not drawn) | 3.7*
COCCN1C(=O)C(=O)/C(=C(\O)c2ccc(C)cc2)C12C(=O)N(C)c1ccccc12 (stereo not drawn) | -0.78
CCOC(=O)/C(C#N)=C/Nc1ccc2oc3ncccc3c(=O)c2c1 | -1.1
COc1cccc(Nc2nc3ccccc3s2)c1 | 0.59
CC1(C)CC2(CC(C)(c3csc(N)n3)OC2=O)C(=O)O1 (stereo not drawn) | 6.1
O=C(O)C1C2C=CC(O2)C1C(=O)Nc1ccc([N+](=O)[O-])cc1 (stereo not drawn) | -0.61
O=C(Cn1c(-c2cncs2)nc2ccccc21)Nc1ccc2c(c1)OCCO2 | 4.2*
SMILES | Dicer inh
COc1cccc(C2C(C#N)=C3N=C(N)c4ccccc4N3C3=C2C(=O)CC(C)(C)C3)c1 (stereo not drawn) | 1.9
C=CCn1nnc2sc3c(c2c1=O)CCCC3 | 1.1
O=S(=O)(Nc1ccc(C(F)(F)F)cn1)c1ccc(-c2ccccn2)s1 | -0.93
Cc1nc2n(CC(=O)c3ccccc3)c3ccccc3n2n1 | -1
Cc1ccc(N2CC(=O)N(/N=C/c3ccncc3)CC2=O)cc1 | 0.42
O=C(CC1(O)C(=O)N(CCc2ccccc2)c2ccc(Cl)cc21)c1ccccc1O (stereo not drawn) | 0.65
CCOc1ccc(S(=O)(=O)Nc2ccc3oc(C)c(C(=O)OCCOC)c3c2)cc1 | 0.74
Oc1ccccc1C1=NN2C(C1)c1ccccc1OC2c1ccsc1 (stereo not drawn) | 4.5
Cn1c(=O)c2c(nc(-n3ccnc3)n2Cc2ccc(F)cc2)n(C)c1=O | 1.4
COc1ccc2nc(C)cc(N3CCOCC3)c2c1 | -0.9
CCSC1=C(C#N)C(=O)NC(c2ccc(OC)c(OC)c2)S1 (stereo not drawn) | 0.5
O=C(Nc1ccc2ccccc2n1)c1cccs1 | -0.6
Cn1c2ccccc2c2nnc(SCc3ccccc3)nc21 | -2.8
CCCCOc1ccc(C2c3c(oc4ccccc4c3=O)C(=O)N2c2ccccn2)cc1 (stereo not drawn) | 2.3
Cc1cccc(OCc2nn3c(-c4ccccc4)nnc3s2)c1 | -0.09
COC(=O)c1ccc(S(=O)(=O)N(C)C)n1C | -1.5
FC(F)(F)c1nnc(Nc2cccnc2)s1 | 0.07
CCCOc1ccc(C2c3c(oc4ccc(F)cc4c3=O)C(=O)N2CCCN(C)C)cc1OCC (stereo not drawn) | -0.62
O=C1CSC(=Nc2cc(Cl)c(Cl)cc2Cl)N1CCc1ccccc1 | 3.3*
Oc1ccc(-c2csc(Nc3ccccn3)n2)cc1 | 0.3
Cc1cc(N2CCN(CCO)CC2)n2c(nc3ccccc32)c1C#N | 5.3*
COc1ccc(OC)c(SCC(=O)O)c1 | -1.8
Cc1ccc(C2CC(C(F)(F)F)n3ncc(C(=O)NCc4cn(C)nc4C)c3N2)cc1 (stereo not drawn) | -0.66
COc1cccc(-n2c(/C=C/c3cn(C)c4ccccc34)nc3ccccc3c2=O)c1 | 6.8
Cc1cc2nc(-c3cc4cc(Cl)cc(Cl)c4oc3=O)[nH]c2cc1C | 4.7*
SMILES | Dicer inh
Cc1ccc2ncnc(NC3CCCCC3)c2c1 | 4.7*
CCCCCOC(=O)C1=C(C)NC2=C(C(=O)CCC2)C1c1ccc(O)c(OC)c1 (stereo not drawn) | 0.27
CCCS(=O)(=O)c1c(S(=O)(=O)CCC)c2c(C)cccn2c1C(=O)OC | 0.26
CCOC(=O)c1c(SC)nc2c(Cl)cccc2c1N(C)CCO | -5.7
CCn1c2c(c(=O)[nH]c1=O)C(c1cccc3ccccc13)C1=C(N2)c2ccccc2C1=O (stereo not drawn) | 3.4*
Cc1cccc(C)c1Nc1nc2c(C)cc(C)c(C)c2s1 | 4.2*
Cc1cc(=O)[nH]c(SCC(=O)N(c2ccccc2)c2ccccc2)n1 | 1.3
CSc1nnc(-c2ccc(Br)s2)n1C | -1.5
CCS(=O)(=O)N1CCN(CC2CC=CCC2)CC1 (stereo not drawn) | 3.7*
CC(C)NC(=O)C1c2ccccc2Oc2ccccc21 | 2.8
O=C(CSc1nnnn1-c1ccccc1)Nc1ncc(Br)s1 | -1.3
Clc1ccc(-c2nn3c(-c4ccccc4)nnc3s2)cc1 | 3.1*
Cc1ccc(C(C)C)c(OCCSc2ncnc3nc[nH]c23)c1 | -0.81
COc1ccccc1C1C2=C(Nc3c1c(=O)[nH]c(=O)n3C)c1ccccc1C2=O (stereo not drawn) | -0.58
O=C(/C=C/c1ccccc1)NC(=S)Nc1ccc(OC(F)(F)F)cc1 | -0.76
CCOc1ccc(-c2nc(-c3ccc(OC)cc3)no2)cc1OCC | 1.6
CCOC(=O)c1c(C)oc2cc(Cl)c(O)c(CN(C)C)c12 | 1.8
CC(C)(C)NC(=O)NNc1nc2ccc(Cl)cc2s1 | 3.7*
CCOC(=O)c1sc(SCC(=O)c2ccc(Cl)cc2)nc1C | 0.61
O=C(NNc1ccc(Cl)c(Cl)c1)c1ccccc1NC(=O)c1cccnc1Oc1ccccc1 | -0.79
COc1ccc(Nc2nc(-c3ccccn3)cs2)c(OC)c1 | 5.3*
CCCCCCCSc1nnc(-c2ccccc2N)c(=O)[nH]1 | 1.1
COCc1[nH]nc2c1C1(CCN(C(=O)c3ccccc3)CC1)C(C#N)=C(N)O2 | -7
CCOC(=O)CSC(=S)NCc1ccc(C)cc1 | -0.75
CC(C)(C)OC(=O)N[C@@H](CCC(N)=O)C(=O)OCc1ccc(CC(=O)O)cc1 | 0.5
SMILES | Dicer inh
CCOC(=O)C1=C(C)NC2=C(C(=O)CCC2)C1c1cccc(Br)c1 (stereo not drawn) | -0.86
CC(=O)Nc1ccc(NC(=O)CCC(=O)O)cc1 | -1.3
O=c1c(NC2CCCCC2)c(NC2CCCCC2)c1=O | 5.9*
COc1ccc(C2CC(=O)C3=C(C2)Nc2ccccc2NC3c2cc(OC)ccc2OC)cc1 (stereo not drawn) | -0.4
O=S(=O)(Cc1nc(CSc2nnc(SCC3CC3)s2)cs1)c1ccc(Cl)cc1 | 1.3
O=C(Nc1nc2ccccc2c(=O)s1)c1ccc([N+](=O)[O-])cc1 | 0.54
C=CCn1c(=S)sc2c(=O)n(/N=C/c3ccc(Cl)cc3Cl)c(C)nc21 | -1.8
CC(C)c1ccc(C2Oc3ccccc3C=C2[N+](=O)[O-])cc1 (stereo not drawn) | 0.94

High-throughput results deposited in PubChem by Center for Chemical Genomics, University of Michigan.
